HP1b binding inh: HTS for Inhibitors of HP1-beta Chromodomain Interactions with Methylated Histone Tails. AlphaScreen HP1-beta / biotin-H3K9me3 peptide binding. Potency, µM (doses to about 114 µM), usual class: inhibitors. AID 540317, 2011. 390,000 tested, 0.56% active. Chromobox protein homolog 1 (Homo sapiens), P83916; further: nearly all actives have a fitted effect of over 70% in size
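AlphaScreen: HP1-beta (50 nM) preformed 30 min with biotin-H3(1-18)K9me3 peptide (50 nM) in PBS pH 7.4, 0.01% Tween-20. Compound added for 30 min at RT, then streptavidin donor/nickel chelate acceptor beads (10 ug/mL) for 30 min.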
BAZ2B block: qHTS Assay for Inhibitors of BAZ2B. Bromodomain adjacent to zinc finger domain protein 2B (Homo sapiens), Q9UIF8. AlphaScreen BAZ2B-H3K14Ac peptide displacement. Potency, µM (highest dose often 114 µM), hits mostly inhibitors. 360,000 tested, 4.4% active. AID 504333, 2011; further: nearly all actives have a fitted effect of over 60% in size
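Multi-concentration screen (max 110 uM) measuring displacement of acetylated histone H3 peptide from BAZ2B by AlphaScreen, using 50 nM protein, 50 nM peptide and 10 ug/mL streptavidin donor plus Ni-chelate acceptor beads.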
JMJD2A Tudor inh: qHTS Assay for Inhibitors of JMJD2A-Tudor Domain; Lysine-specific demethylase 4A (Homo sapiens), O75164; AlphaScreen JMJD2A-Tudor / H3K4me3 peptide binding; Potency, µM (top dose mostly 114 µM), usual class: inhibitors; 390,000 tested, 4.4% active; AID 504339, 2011; further: nearly all actives have a fitted effect of over 50% in size
G9a block: qHTS Assay for Inhibitors of Histone Lysine Methyltransferase G9a; Histone-lysine N-methyltransferase EHMT2 (Homo sapiens), Q96KQ7; G9a H3K9 monomethylation, AlphaScreen, 2 h; AID 504332, 2011; Potency, µM (series often up to 102 µM), hits mostly inhibitors; 350,000 tested, 8.8% active; further: nearly all actives have a fitted effect of over 75% in size
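G9a (20 nM) preincubated 15 min RT with compounds, then 500 nM biotinylated H3K9 peptide and 20 uM SAM added; 2 h RT reaction. Monomethyl-H3K9 product detected by AlphaScreen with anti-H3K9me1 antibody, streptavidin donor and anti-rabbit IgG acceptor beads.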
Sfp PPTase inh: qHTS Assay for Inhibitors of Bacillus subtilis Sfp phosphopantetheinyl transferase (PPTase). 4'-phosphopantetheinyl transferase ffp (Bacillus subtilis), Q9F4F7. Biochemical Sfp PPTase activity, qHTS. Potency, µM, usual class: inhibitors. 310,000 tested, 3.5% active. AID 1490, 2009;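 further: the enzyme is Sfp with the accession as filed and its product quenches rhodamine fluorescence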
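Step 1, compound plus 15 nM Sfp-PPTase, 15 min, room temperature. Step 2, add rhodamine-CoA (5 uM) and BHQ-2-YbbR (12.5 uM). Step 3, read 525/598 nm fluorescence at 0 and 30 min.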
Each line names hits and unclear results; the compound was inactive in the other large screens; ! = not confirmed by another sample. Compounds with a hit are over-represented: about 12% of the library has one in this group of screens. The call rests on the fitted dose curve; in most records, active means well fitted curve in the direction sought with a large enough effect; inconclusive means small, poorly fitted or top-dose-only effect, or another doubt; inactive means no such curve, though single readings can be large; an effect the other way counts as inactive or inconclusive.

CC(=O)Nc1ccc(S(=O)(=O)NCC(=O)NCCc2ccc(S(N)(=O)=O)cc2)cc1	none
CCn1c(=S)[nH]c2scc(-c3cccs3)c2c1=O	G9a block 35.5µM
CC1(C)c2ccccc2N2CCC(=O)NC21/C=C/c1ccco1 (centres undefined)	BAZ2B block inconclusive, G9a block 40µM, Sfp PPTase inh 40µM
O=C(O)CCc1ccc(-c2ccc(Cl)cc2)n1CC(=O)O	JMJD2A Tudor inh inconclusive, G9a block 45µM
CCOC(=O)c1c(-c2ccsc2)csc1N	JMJD2A Tudor inh inconclusive, Sfp PPTase inh 56.2µM
COc1ccccc1C(=O)CN1C(=O)NC2(CCc3ccccc32)C1=O (centres undefined)	G9a block 50.1µM (no result: Sfp PPTase inh)
COc1ccccc1N=c1c2c([N+](=O)[O-])cc([N+](=O)[O-])cc2n(O)n1-c1ccccc1OC	none (no result: HP1b binding inh, JMJD2A Tudor inh)
Cc1ccc(Sc2ccc(NC(=O)CCl)cc2)c(C)c1	none
COc1ccccc1-n1cnc2sc(C)c(C)c2c1=O	none
COc1ccc(CN2CCC(C)CC2)cc1OCc1ccccc1	none
Cc1ccc(CS(=O)Cc2ccc(C(=O)NCc3ccccc3Cl)o2)cc1 (centres undefined)	G9a block 79.4µM!
CCN1C(=O)CSC1=Nc1cccc(C(=O)O)c1	none
Nc1nc(SCc2nc3sc4c(c3c(=O)[nH]2)CCCC4)n[nH]1	none
Cc1cc(/C=C2\SC(=S)N(C)C2=O)c(C)n1-c1cccc(O)c1	Sfp PPTase inh inconclusive
C[C@@H](NC(=O)[C@@H]1Cc2ccccc2CN1)C(=O)Nc1ccc2c(c1)OCO2	G9a block inconclusive
O=C(CSCCSCC(=O)c1ccco1)c1ccco1	BAZ2B block inconclusive, G9a block 10µM, Sfp PPTase inh 45µM (no result: HP1b binding inh, JMJD2A Tudor inh)
COc1ccc(NC(=O)C2CC(=O)N(c3ccccc3C)C2)c(OC)c1 (centres undefined)	Sfp PPTase inh inconclusive
CCC(CO)Oc1cc(NC(=O)c2ccc(F)cc2)c2ncn(C(C)C)c2c1 (centres undefined)	JMJD2A Tudor inh 50µM (no result: Sfp PPTase inh)
c1ccc(-c2ccc(-c3nccc4ccccc34)[nH]2)cc1	BAZ2B block inconclusive, G9a block inconclusive, Sfp PPTase inh 50µM (no result: HP1b binding inh, JMJD2A Tudor inh)
C[n+]1nc(Nc2ccccc2)sc1-c1ccc(O)cc1	G9a block inconclusive
COc1cc(NC(=O)CSc2ncc3c(n2)-c2ccc(Cl)cc2N(Cc2ccccc2)S3(=O)=O)cc(OC)c1	none (no result: Sfp PPTase inh)
Cc1cc(N=Cc2c(O)ccc3cc(Br)ccc23)no1	HP1b binding inh inconclusive, JMJD2A Tudor inh 1.78µM, G9a block 1.41µM
CCN1CCN(c2ccc(S(=O)(=O)N3CCCCC3)cc2NC(=O)c2sccc2C)CC1	BAZ2B block inconclusive, G9a block 2.2µM (no result: Sfp PPTase inh)
O=C(O)CSc1c2c(nc3cc(C(=O)NCCN4CCOCC4)ccc13)CCC2	BAZ2B block inconclusive, G9a block inconclusive, Sfp PPTase inh 89µM
COc1ccc(NS(=O)(=O)c2cc(NC(=O)c3ccco3)ccc2N2CCCC2)cc1	G9a block 40µM
Cc1ccc(NS(=O)(=O)c2ccc(F)cc2)cc1C	none (no result: HP1b binding inh, BAZ2B block, G9a block, Sfp PPTase inh)
Cc1ccccc1/C=N/NC(=O)Cn1cnc([N+](=O)[O-])n1	BAZ2B block inconclusive
Cc1ccc(OCC(=O)Nc2ccccc2N2CCCC2)c(C)c1	BAZ2B block 71µM, Sfp PPTase inh inconclusive
COc1ccc(C(C)n2c(C)c3c(C)nnc(C)c3c2C)cc1 (centres undefined)	BAZ2B block 89µM!, JMJD2A Tudor inh inconclusive, G9a block inconclusive
Fc1ccc(-n2[nH]nnc2=S)cc1N1CCCC1	HP1b binding inh inconclusive, BAZ2B block inconclusive, JMJD2A Tudor inh 79µM, G9a block inconclusive, Sfp PPTase inh 79µM
CC(=O)Nc1ccc(NC(=O)C(C)OC(=O)C2CCN(S(=O)(=O)c3ccc4c(c3)OCCO4)CC2)cc1 (centres undefined)	none (no result: Sfp PPTase inh)
COc1ccccc1-n1nnnc1SCC(=O)NCC1(N2CCCCC2)CCCCC1	none (no result: BAZ2B block, G9a block, Sfp PPTase inh)
CCc1cc(=O)oc2cc(C)cc(OCc3nn[nH]n3)c12	G9a block 44.7µM
Cc1ccc(CN2CCCn3nc(C(=O)NCc4ccc(N(C)C)cc4)cc3C2=O)cc1	BAZ2B block inconclusive, JMJD2A Tudor inh inconclusive, G9a block 14µM (no result: Sfp PPTase inh)
COc1ccc(CCNC(=O)CCCC(=O)n2nc(C)c3ccccc32)cc1OC	G9a block 79.4µM
CCN(CC(=O)Nc1ccc(NC(C)=O)cc1)C(=O)/C=C/c1cn(Cc2ccccc2)nc1-c1cccnc1	G9a block 14µM (no result: Sfp PPTase inh)
O=C(OC[C@H]1O[C@@H](OC(=O)c2cc(O)c(O)c(OC(=O)c3cc(O)c(O)c(O)c3)c2)[C@H](OC(=O)c2cc(O)c(O)c(OC(=O)c3cc(O)c(O)c(O)c3)c2)[C@@H](OC(=O)c2cc(O)c(O)c(OC(=O)c3cc(O)c(O)c(O)c3)c2)[C@@H]1OC(=O)c1cc(O)c(O)c(OC(=O)c2cc(O)c(O)c(O)c2)c1)c1cc(O)c(O)c(OC(=O)c2cc(O)c(O)c(O)c2)c1	BAZ2B block 0.79µM, G9a block 1.4µM (no result: HP1b binding inh, JMJD2A Tudor inh, Sfp PPTase inh)
Cc1nnc(NC(=O)c2ccc3c(c2)NC(=O)CS3)s1	none (no result: Sfp PPTase inh)
COc1ccc(N2CCN(C(=O)CSc3n[nH]c(-c4ccccc4)n3)CC2)cc1	G9a block 15.8µM (no result: Sfp PPTase inh)
Fc1ccc(SCCc2ccncc2)cc1	BAZ2B block 22µM!, G9a block 50µM!
Cn1cc(SCC(=O)NC2CCCCC2)c2ccccc21	none
C=CCN1/C(=C2/SC(=S)N(C)C2=O)Sc2ccccc21	BAZ2B block inconclusive, G9a block 39.8µM (no result: HP1b binding inh, JMJD2A Tudor inh)
CCN(C(=O)COc1cccc2cccnc12)C1CCS(=O)(=O)C1 (centres undefined)	BAZ2B block 50µM, G9a block inconclusive
CCn1c(=O)cc(OCC(=O)N2CCN(c3ccc(C(C)=O)cc3)CC2)c2ccccc21	BAZ2B block inconclusive (no result: Sfp PPTase inh)
COc1cc(/C=N/NC(=O)c2ccc(CSc3nncn3C)cc2)cc(OC)c1O	G9a block 12.6µM
COc1ccc(N2CCN(c3csc4ccccc4c3=O)CC2)cc1	BAZ2B block 40µM, JMJD2A Tudor inh 40µM, G9a block inconclusive (no result: Sfp PPTase inh)
Cc1cc2ncn(/N=C/c3cc(Br)ccc3O)c2cc1C	none (no result: HP1b binding inh, JMJD2A Tudor inh)
N#Cc1ccc(C(=O)N2CCN(c3ncccn3)CC2)cc1	none
CCn1c2ccccc2c2cc(NC(=O)c3cc(OC)c(OC)c(OC)c3)ccc21	none
C=CCSC1=NNC(c2ccc(C(C)(C)C)cc2)=NN1	none
Cc1cc(C(=O)NN=C2CCCCC2)c2ccccc2n1	none
Cc1cc(C)c(S(=O)(=O)Nc2nnc(C)s2)c(C)c1	JMJD2A Tudor inh inconclusive
Cc1cc([N+](=O)[O-])c(C)cc1-c1ccc(/C=N/n2cnnc2)o1	G9a block inconclusive
COc1cc(/C=N/NS(=O)(=O)c2ccc(C(C)(C)C)cc2)cc([N+](=O)[O-])c1O	HP1b binding inh inconclusive, BAZ2B block inconclusive, JMJD2A Tudor inh 56µM, G9a block 18µM
CC[C@H](C)[C@H]1CNC(=O)C(=O)N1CC1CCN(CCc2ccc(Cl)c(Cl)c2)CC1	none (no result: BAZ2B block, G9a block, Sfp PPTase inh)
C=CCn1c(-c2cnn(-c3ccccc3)c2N)n[nH]c1=S	JMJD2A Tudor inh 3.98µM, G9a block 7.94µM

Assay outcomes as filed in PubChem.
